The values below come from PubChem BioAssay AID624481 (The Scripps Research Institute Molecular Screening Center, 2012).

A number with no mark means an inactive call. Cut-off read from the data, not from the text of the source: active = inhibition above about 50%; inactive = the rest.

Chain of Prolyl endopeptidase-like (Mus musculus) (Q8C167 whole entry, looked up): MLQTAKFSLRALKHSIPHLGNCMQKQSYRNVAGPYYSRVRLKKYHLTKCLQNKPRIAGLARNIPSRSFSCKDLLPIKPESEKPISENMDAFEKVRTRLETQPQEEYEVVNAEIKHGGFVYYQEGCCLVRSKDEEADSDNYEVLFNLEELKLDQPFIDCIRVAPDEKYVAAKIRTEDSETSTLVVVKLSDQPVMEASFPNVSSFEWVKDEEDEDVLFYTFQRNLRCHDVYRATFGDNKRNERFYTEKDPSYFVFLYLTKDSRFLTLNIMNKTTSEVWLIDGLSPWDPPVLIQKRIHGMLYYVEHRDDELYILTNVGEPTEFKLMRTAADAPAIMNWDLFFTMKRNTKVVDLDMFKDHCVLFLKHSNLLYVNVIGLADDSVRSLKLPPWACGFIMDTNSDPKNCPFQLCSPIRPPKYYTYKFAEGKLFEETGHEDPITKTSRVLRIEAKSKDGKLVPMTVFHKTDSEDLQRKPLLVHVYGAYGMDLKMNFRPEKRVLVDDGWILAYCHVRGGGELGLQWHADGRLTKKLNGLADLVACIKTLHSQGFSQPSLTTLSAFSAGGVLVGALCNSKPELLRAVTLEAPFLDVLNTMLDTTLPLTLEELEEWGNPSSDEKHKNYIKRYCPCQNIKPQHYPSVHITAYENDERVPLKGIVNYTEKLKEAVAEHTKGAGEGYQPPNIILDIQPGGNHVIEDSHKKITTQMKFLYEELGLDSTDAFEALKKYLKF

The experiment addresses Prolyl endopeptidase-like (Mus musculus) (UniProt Q8C167). The experiment is described as follows: purified PREPL inhibitors, PREPL inhibitor project, biochemical, gel-based competitive ABPP, fluorescence, HTS hits (AID 624481). To be noted: at 20 µM, stronger effect = higher value.
For the compound `COc1cc(NC(=O)CN2CCN(c3ccccc3F)CC2)c(C)cc1[N+](=O)[O-]`, the inhibition was -92%.

Regarding `CC(C)(C)n1cnc2cc(NCc3ccc(Br)cc3)ccc21`, the inhibition is -12%. On to `Nc1c(Cl)ncnc1NN=Cc1ccc2ccccc2n1`, for which the inhibition was -48%. `Cc1ccc(C2CC(c3cccc(C)c3)n3nc(N)nc3N2)cc1` (centres undefined): the inhibition is -40%. For `CCN1C(=O)CC(c2ccccc2)N(C2CCCC2)c2nc(Nc3ccc(C(=O)NC4CCN(C)CC4)cc3OC)ncc21` (centres undefined), the inhibition is -25%. Turning to `CN1CCN(C(=O)C2=C[C@@H](c3ccc4c(c3)OCO4)C[C@@H](OCc3ccc(CO)cc3)O2)CC1`, the inhibition is -46%. `NC(=O)[C@@H]1CCCNc2c(I)cc([N+](=O)[O-])cc2C(=O)N[C@@H](CCCN=C(N)N)C(=O)N[C@@H](CCCN=C(N)N)C(=O)N1`: the inhibition was -77%. For `Oc1cc(Nc2ccncc2)cc2cccnc12`, the inhibition was -59%. With `C#CCOCCOCCOCCNc1nc(N2CCN(C(=O)[C@H]([C@@H](C)CC)n3cc([C@@H](N)Cc4ccc(O)cc4)nn3)CC2)nc(N2CCN(C(=O)[C@H](Cc3cc4ccccc4[nH]3)n3cc([C@@H](N)CC(C)C)nn3)CC2)n1`, the inhibition is -105%.

Regarding `CCC(CN(C)C)Oc1cc(NCc2ccccc2)c2ncn(C(C)C)c2c1` (centres undefined), the inhibition was -65%.

As to `Cc1sc2ncnc(NN=Cc3ccccc3O)c2c1C`, the inhibition is -89%. For `COc1ccc(C2CC(c3cccc(C)c3)n3nc(N)nc3N2)cc1` (centres undefined) the value was -50%; for `Cn1c(NC(=O)C[n+]2cc(-c3ccc(Cl)c(Cl)c3)n3c2CCC3)cc(=O)n(C)c1=O`, -80%; for `COc1ccc(C=NNc2cc(C)nc3ccc(OC)cc23)c(OC)c1`, 6%. With `CN(CC(=O)Nc1ccccc1Cl)C(=O)c1cccc(S(=O)(=O)N2CCN(Cc3ccccc3)CC2)c1`, the inhibition was -6%. With `CN1CCc2c(sc3c2C(=O)NC(c2cn(Cc4ccccc4)c4ccccc24)N3)C1` (centres undefined), the inhibition was 7%. On to `C#CCOCCOCCOCCNc1nc(N2CCN(C(=O)[C@H](CCCCN)n3cc([C@@H](N)C(C)CC)nn3)CC2)nc(N2CCN(C(=O)[C@H](Cc3cc4ccccc4[nH]3)n3cc([C@@H](N)CC(C)C)nn3)CC2)n1` (some centres undefined), for which the inhibition is -8%. The same measure for `CCc1ccc(OCC(=O)Nc2ccc(N3CCN(C(=O)c4ccccc4)CC3)cc2)cc1`: -73%; for `CN(C)S(=O)(=O)c1cccc(-c2csc(=Nc3ccccc3)n2CCCN2CCOCC2)c1`: -41%. Take `CN(C)c1ccc(N=C/C=C2\N(C)c3ccccc3C2(C)C)cc1`: the inhibition is -78%. Consider `CCOc1ccc2[nH]c3c(N4CCc5ccccc5C4)ncnc3c2c1`, for which the inhibition was 1%. Regarding `CC(C)n1cnc2c(NCc3ccccc3)cc(OCC3CCN(C)CC3)cc21`, the inhibition is -49%. Take `COc1ccc(NCc2nc3ccccc3n2CCOc2ccc(C)cc2)cc1`: the inhibition is -75%. The same measure for `Clc1ccc(-c2csc(=Nc3cccnc3)n2CCCn2ccnc2)cc1Cl`: -41%.
